The campaign covered roughly 360,000 compounds. About 7,500 (2.1%) were called active. A call without a number means that no potency is given here. Not shown: some 20% with an inconclusive outcome. The full list was thinned out, with actives kept by preference. Unmarked numbers belong to inactive results. Calls come from the whole dose curve; as a rule, active = well fitted inhibition curve with a large enough effect; inconclusive = small, poorly fitted or top-dose-only effect, or effect the other way; inactive = flat fitted curve, though single readings scatter.
Test: Nrf2 qHTS screen for inhibitors; note: nearly all actives have a fitted effect of over 60% in size
Conditions: A549 ARE-Fluc reporter, luciferase luminescence, 18-24 h; series mostly up to 46 µM
Method in brief: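 Quantitative HTS in A549 cells stably bearing an antioxidant response element-firefly luciferase construct. Inhibition of Nrf2-driven transcription was scored by luminescence after 18-24 h of compound exposure at 37 °C.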
Potency is the fitted concentration of half-maximal effect.

SMILES | Potency | activity change, negative = inhibition
Cc1ccc(-c2cnc(NCc3ccc(C(C)C)cc3)n2C)cc1 | inactive | –
CCc1nn(CC(=O)N2CCN(c3cc(C)ccc3C)CC2)c(=O)c2cc3occc3n12 | inactive | –
CN(C(=O)c1cccc(NC(=O)Cc2cccc(NC(=O)C3CCCN(C(=O)C4CC4)C3)c2)c1)C1CCC1 (configuration not stated) | inactive | –
O=c1c2ccccc2n(Cc2cccc(Cl)c2)c(=O)n1Cc1ccccc1 | – | -5.53% [at 9.27 µM]
Cc1ccc(C(=O)CC2(O)C(=O)N(CCc3ccccc3)c3ccc(Br)cc32)cc1 (configuration not stated) | inactive | –
CC(C)(C)OC(=O)C[C@@H]1C/C=C\C[C@H](CC(=O)N[C@@H](CO)Cc2ccccc2)C(=O)N[C@H](Cc2ccccc2)COC1=O | inactive | –
O=C(c1cc2cc(F)ccc2[nH]1)N1CCN(c2ccc(F)cc2)CC1 | inactive | –
COc1cc(/C=C/C(=O)Nc2ccc(OC)c(S(=O)(=O)N3CCOCC3)c2)ccc1OCC#N | 9.2 µM (active) | –
COc1ccc(Cl)cc1-n1c(C)cc(C(=O)OCC(=O)N2CC(=O)Nc3ccccc32)c1C | 18.4 µM (active) | –
CN(C)C(=O)CCc1ccc2c3c([nH]c2c1)[C@]1(C)[C@@H](C(=O)N2CCCCC2)C[C@H](CC(=O)NCCC2=CCCCC2)C(=O)N1CC3 | inactive | –
Cc1ccc(S(=O)(=O)N2CCN(c3nc(-n4cnc5ccccc54)nc4ccccc34)CC2)cc1 | inactive | –
CN(C)CCNC(=O)c1ccc(Cl)c2cc3ccccc3nc12 | 18.4 µM (active) | –
CN(C)S(=O)(=O)c1ccc(C(=O)NCC(C)(C)N2CCOCC2)cc1 | inactive | –
CC(C)(CNC(=O)Cc1ccc(Cl)cc1Cl)N1CCOCC1 | inactive | –
COC(=O)CN1C(=O)CSc2ccc(S(=O)(=O)Nc3cc(C)ccc3C)cc21 | inactive | –
CC(C)=C1SC(N2CCN(c3cccc(C)c3)CC2)=NC1=O | 23.1 µM (active) | –
COc1ccc(Cl)cc1NC(=O)c1sc2nc3c(cc2c1N)CN(C)CC3 | inactive | –
O=S(=O)(Nc1ccc2ccccc2c1)N1CCCCC1 | inactive | –
CCCc1nc2c(c(=O)c3ccccc3n2C)c(=O)n1C1CCCCCC1 | 23.1 µM (active) | –
O=C(CC1SC(=Nc2ccccc2)N(Cc2ccccn2)C1=O)Nc1cccc(Cl)c1 (configuration not stated) | 25.9 µM (active) | –
O=C1N[C@@H](c2ccccc2)COC(=O)[C@H](Cc2ccc(F)cc2)C/C=C\C[C@@H]1CC(=O)N(CCO)Cc1ccccc1 | inactive | –
CN(C)C(=O)CCc1ccc2c3c([nH]c2c1)[C@]1(CCc2ccccc2)[C@@H](C(=O)N2CCCCC2)C[C@H](CC(=O)NCCC2=CCCCC2)C(=O)N1CC3 | inactive | –
O=C(N/N=C/c1ccccn1)c1cccnc1 | inactive | –
COc1cc(C(=O)OCC(=O)NC23CC4CC(CC(C4)C2)C3)cc(OC)c1OC | inactive | –
Cc1nc2ccn(Cc3cccnc3)c(=O)c2cc1C(=O)N1CCN(c2ccccc2F)CC1 | inactive | –

SMILES | Potency | activity change, negative = inhibition
CC1CCCN(C(=O)Cn2c(=O)oc3cc(S(=O)(=O)N4CCCCC4C)ccc32)C1 (configuration not stated) | inactive | –
CC(C)N(C(=O)COC(=O)c1ccccc1C(=O)N1CCN(c2ccc(F)cc2)CC1)C(C)C | inactive | –
O=[N+]([O-])c1ccc(NS(=O)(=O)c2ccccc2)c(Cl)c1 | 11.6 µM (active) | –
CCCOc1ccc(Cc2c(O)nc(SC)[nH]c2=O)cc1C | inactive | –
Cc1nc2sc3c(c2c(=O)n1NC(=O)CCl)CCCC3 | inactive | –
COc1ccc(C(=O)OCC(=O)c2cc(C)n(CC3CCCO3)c2C)cc1[N+](=O)[O-] (configuration not stated) | inactive | –
Cc1ccc(CNC(=O)C2CCCN(S(C)(=O)=O)C2)cc1 (configuration not stated) | inactive | –
Cc1ccccc1CS(=O)(=O)CC1Nc2ccc(C(=O)NCc3ccc(Cl)cc3)cc2NC1=O (configuration not stated) | inactive | –
COc1ccc(CCNc2nc(-c3ccc(F)cc3)cc(C(F)(F)F)n2)cc1OC | – | 8.32% [at 9.27 µM]
COc1ccccc1-c1cc(C(F)(F)F)nc(S(=O)(=O)CCCC(=O)Nc2ccc(F)cc2F)n1 | – | 10.4% [at 9.27 µM]
CCOc1cc(C(=O)N(Cc2ccccc2)c2ccc(C)cc2)ccc1OCC(=O)N1CCOCC1 | inactive | –
Cc1noc(C)c1-c1ccc2ncnc(NCc3ccc(F)c(F)c3)c2c1 | inactive | –
O=C(NCCc1ccco1)c1ccc(OCc2cn3ccccc3n2)cc1 | inactive | –
O=C(NCCNc1ccccc1[N+](=O)[O-])c1ccccc1F | inactive | –
CCC1(C)Cc2c(sc3[nH]c(=S)n(Cc4ccccc4)c(=O)c23)CO1 (configuration not stated) | 16.4 µM (active) | –
Cc1ccc(C(=O)c2ccc(N3CCN(C)CC3)c([N+](=O)[O-])c2)cc1 | inactive | –
Cc1ccc(CN2CCC(CNC(=O)c3cnn(-c4ccc(C)cc4)c3C3CCN(C(=O)OC(C)(C)C)CC3)CC2)cc1 | inactive | –
Cc1ccc(CNC(=O)CSc2c3c(nc4cc(Cl)ccc24)CCCC3)cc1 | inactive | –
CCOc1ccc(NC(=O)CSc2nnc3c(n2)[nH]c2ccc(S(=O)(=O)N4CCOCC4)cc23)cc1 | inactive | –
Cc1sc2nc(CC(N)=O)[nH]c(=O)c2c1-c1ccccc1 | inactive | –
Cc1ccc(-n2c(=O)c3cccnc3n2CC(=O)Nc2ccccc2C(F)(F)F)cc1C | inactive | –
CCCOC(=O)c1cc2ccccc2oc1=O | inactive | –
CC(OC(=O)c1cc2ccccc2[nH]1)C(=O)N(C)c1ccccc1 (configuration not stated) | inactive | –
CSc1ccc(CN2C(=O)NC3(CCCCCC3)C2=O)cc1 | 18.4 µM (active) | –
CCOc1ccc(N(CC(=O)NC2CCCCCC2)S(=O)(=O)c2c(C)[nH]c(=O)[nH]c2=O)cc1 | inactive | –

SMILES | Potency | activity change, negative = inhibition
O=C(NCCC(=O)N1O[C@@H]2C=C[C@H]1C2)OCC1c2ccccc2-c2ccccc21 | inactive | –
CCOC(=O)/C(C#N)=C/c1ccc(N2CCCCC2)cc1 | inactive | –
COC(=O)[C@]1(Cc2ccccc2)N[C@H](CN(C)S(=O)(=O)c2ccc(OC(F)(F)F)cc2)[C@@H]2C(=O)N(Cc3ccccc3)C(=O)[C@@H]21 | inactive | –
CC1CCN(S(=O)(=O)c2ccc(NC(=O)C3CC(=O)N(c4ccccc4)C3)cc2)CC1 (configuration not stated) | 6.51 µM (active) | –
COc1cccc(CNC(=O)CN2C(=O)NC(Cc3ccccc3)(c3ccccc3)C2=O)c1 (configuration not stated) | inactive | –
CCC(CO)Oc1cc(NCc2ccccc2)c2ncn(C3CCCC3)c2c1 (configuration not stated) | inactive | –
COc1cccc(/C=N/Nc2ccc(S(=O)(=O)Nc3ccccc3C(=O)O)cc2[N+](=O)[O-])c1O | inactive | –
Cc1cccc(CSc2nnc(Cn3c(=O)sc4ccccc43)n2C)c1 | inactive | –
COc1ccc2c(c1)c(N1CCCC1=O)c(C(=O)Nc1ccc(OC)c(Cl)c1)n2C | inactive | –
COc1ccc(CSc2nnnn2-c2ccc(O)cc2)cc1F | 14.6 µM (active) | –
CCN(CC)C(=O)[C@H]1CC(CC(=O)NCc2ccco2)C(=O)N2CCc3c([nH]c4ccccc34)[C@]12C (some centres not stated) | inactive | –
CCn1nnc2cc(C(=O)Nc3ccc(C(=O)OC(C)C)cc3)ccc21 | inactive | –
Cc1ccc(C)c(N2CCN(C(=O)CN3C(=O)COc4ccc(S(=O)(=O)N5CCCCCC5)cc43)CC2)c1 | inactive | –
C/C(=N\OCC(=O)O)c1ccc(Cl)cc1 | inactive | –
Oc1ccc(CN2CCN(c3ncccn3)CC2)cc1 | inactive | –
Cc1cccc(N2C(=O)c3ccc(C(=O)Nc4cccc(C(=O)O)c4)cc3C2=O)c1 | inactive | –
Cc1cccc(NS(=O)(=O)c2ccc(C)c(C(=O)NCC(c3ccccc3)N(C)C)c2)c1 (configuration not stated) | inactive | –
Cc1c(C(=O)N/N=C/c2ccccc2)[nH]c2c([N+](=O)[O-])cccc12 | inactive | –
Cc1ccc(OCC(=O)NCCCNC(=O)c2cccnc2)cc1C | 5.17 µM (active) | –
CC(Nc1nc(C(F)(F)F)nc2ccccc12)c1cccs1 (configuration not stated) | inactive | –
O=C(O)c1ccccc1/C=N/Nc1ccc(S(=O)(=O)Nc2ccc(Cl)cc2)cc1[N+](=O)[O-] | inactive | –
COc1cc(OC)c(NC(=O)Cc2ccc(-n3c(C)nc4cccnc43)cc2)cc1Cl | inactive | –
Cc1ccc(C(=O)OCC(=O)NCc2cc(C)c(O)c(C)c2)cc1S(=O)(=O)N1CCCCC1 | inactive | –
COc1cc2c(cc1OC)C(Cc1cc(OC)c(OC)cc1[N+](=O)[O-])=NCC2 | inactive | –
CCOc1ccc(C2C(C(=O)Nc3ccc(Cl)cc3)=C(C)Nc3nc(C(F)(F)F)nn32)cc1 (configuration not stated) | inactive | –

SMILES | Potency | activity change, negative = inhibition
Cc1cc(N)n(-c2ccc(S(=O)(=O)N3CCCC3)cc2[N+](=O)[O-])n1 | inactive | –
COc1ccccc1-c1oc2ccccc2c1C#CCCCCO | inactive | –
O=C(NOCc1ccccc1)c1cccc([N+](=O)[O-])c1 | inactive | –
CSc1ccc(CCNC(=O)c2cnn(-c3ccccc3)c2-n2cccc2)cc1 | inactive | –
O=C(CN1C(=O)NC2(CCCCCC2)C1=O)Nc1ccc([N+](=O)[O-])cc1 | inactive | –
COc1ccccc1C(=O)OCc1cc(=O)n2nc(-c3cccs3)sc2n1 | inactive | –
Cc1ccc(-c2nc(CS(=O)(=O)CC(=O)NCc3ccccc3Cl)c(C)o2)cc1 | inactive | –
Cc1c(Cl)cccc1NC(=O)Cn1cc(C(=O)c2cccs2)c2ccccc21 | 6.51 µM (active) | –
CCn1cc(C(=O)N2CCN(c3cc(C)ccc3C)CC2)c(=O)c2cc(S(=O)(=O)N(C)C3CCCCC3)ccc21 | 23.1 µM (active) | –
Cc1ccc(N=C2NC(=O)/C(=C/C=C/c3ccco3)S2)cc1C | inactive | –
COc1ccccc1-c1cc2nc(C)c(CCC(=O)O)c(C)n2n1 | 3.66 µM (active) | –
Cc1ccc(Cl)cc1NC(=O)CCC(=O)N1CC(C)Sc2ccccc21 (configuration not stated) | inactive | –
O=C1C=C(c2ccnc3cc(Cl)ccc23)C[C@@H](c2ccc3c(c2)OCO3)C1 | 9.2 µM (active) | –
Cc1ccc(C(=O)Oc2coc(CSc3nnc(NC(=O)c4cccs4)s3)cc2=O)cc1C | 14.6 µM (active) | –
CCN(CC)C(=O)[C@H]1C[C@H](CC(=O)NCC23CC4CC(CC(C4)C2)C3)C(=O)N2CCc3c([nH]c4cc(CCC(=O)N(C)C)ccc34)[C@]12C | inactive | –
CCc1nn(CCCN2CCN(c3cccc(Cl)c3)CC2)c(=O)n1CCOc1ccccc1 | 16.4 µM (active) | –
CCOc1ccccc1NC(=S)C(=C([O-])c1ccc2c(c1)OCCO2)[n+]1ccc(CC)cc1 | inactive | –
COc1ccc(-n2c(C)cc(C(=O)COC(=O)c3cc(OC)c(OC)cc3NC(=O)c3cccs3)c2C)cc1 | inactive | –
COc1ccc(N2CCN(C(=O)CCc3nc(-c4ccc(C)cc4)no3)CC2)cc1 | inactive | –
CC1=C(C(N)=O)C(c2ccc(Br)cc2)n2ncnc2N1 (configuration not stated) | inactive | –
COc1ccc(N2CCN(C3=NS(=O)(=O)C(c4cccc(Br)c4)=C3C)CC2)cc1 | inactive | –
CC(=NNC(=S)N1CCCCCC1)c1ccccn1 | 1.16 µM (active) | –
